Screening data from PubChem.
Cycloheximide cs: counter-screen for Shiga toxin inhibitors: cycloheximide protein synthesis inhibition; cell reporter, cycloheximide protein synthesis inhibition counterscreen; max response, %; 12% of 300,000 active; AID 2314; in the data active means max response mostly above about 13%, no sharp cut-off; inactive means mostly below about 14%; further: read at 38.3 µM for the half of the compounds with a filed dose; 0% is about no effect
Vaccinia mCherry: vaccinia inhibition (mCherry reporter); Potency, µM (series often up to 36.5 µM), for the others: at the highest dose activity change, negative = inhibition, most hits filed as inhibitors; AID 720579; 0.63% of 310,000 active; Vaccinia virus mCherry reporter infection, fluorescence; calls by dose curve; tested in A549 cells; further: potency means the concentration at half of the fitted maximal effect; on the % scale 0 is the no-effect control and ±100 the full control effect; nearly all actives have a fitted effect of over 35% in size
Vaccinia Venus: vaccinia inhibition (Venus reporter) | AID 720580 | Potency, µM (series often up to 36.5 µM), without a hit: top-dose activity change, negative = inhibition, actives largely listed as inhibitors | 0.46% of 330,000 active | Vaccinia virus Venus reporter expression, fluorescence; calls by dose curve; tested in A549 cells; further: potency means the concentration at half of the fitted maximal effect; on the % scale 0 is the no-effect control and ±100 the full control effect; nearly all actives have a fitted effect of over 30% in size
MARV entry inh: Marburg virus entry inhibition. Marburg virus pseudotyped entry inhibition, cell reporter. Potency, µM (highest dose often 37.8 µM), for the others: at the top dose activity change, negative = inhibition, hits mostly inhibitors. 1.8% of 300,000 active. AID 540276; calls by dose curve; tested in HEK293 cells; further: potency means the concentration at half of the fitted maximal effect; on the % scale 0 is the no-effect control and ±100 the full control effect
LASV entry inh: Lassa virus entry inhibition; 1.2% of 300,000 active; AID 540256; Lassa virus pseudotype entry inhibition, cell reporter; Potency, µM (titrated, usually from 37.9 µM), for the others: top-dose activity change, negative = inhibition, actives largely listed as inhibitors; calls by dose curve; tested in HEK293 cells; further: potency means the concentration at half of the fitted maximal effect; on the % scale 0 is the no-effect control and ±100 the full control effect; nearly all actives have a fitted effect of over 50% in size
Shiga toxin inh: blocks Shiga toxin action in Vero cells; Vero cells, Shiga toxin protein synthesis inhibition reporter; inhibition, % at 38.7 µM; 9.2% of 290,000 active; AID 2315; in the data active means inhibition mostly above about 28%, no sharp cut-off; inactive means mostly below about 43%; further: 0% is about no effect
An asterisk follows results filed as active; i = inactive; ? = inconclusive; / = no result given; [ ] = another dose, or the depositor's remark. The entries come from a sample that favours hits as a whole.

SMILES	Cycloheximide cs	Vaccinia mCherry	Vaccinia Venus	MARV entry inh	LASV entry inh	Shiga toxin inh
Cc1cc(C)cc(NC(=O)CSc2ccc(-c3ccco3)nn2)c1	4	i	-17%	?	-5%	21
COc1ccc(/C=C/C(=O)Nc2nonc2NC(C)=O)cc1	9	-18%	-13%	?	2%	18
CCOc1ccc(-n2c(=O)c3sccc3n(CC(=O)NC3CCCCC3)c2=O)cc1	1	-5%	-11%	5%[46.1 µM]	8%[46.1 µM]	-35
CCCCC(=O)OCC(=O)C1(O)Cc2c(O)c3c(c(O)c2C(OC2CC(NC(=O)C(F)(F)F)C(O)C(C)O2)C1)C(=O)c1c(OC)cccc1C3=O (centres undefined)	/	374%	i	?	?	/
Fc1ccc(Nc2nnc(C(F)(F)F)s2)cc1	13	-6%	-15%	0%	-8%	13
O=C(Nc1ccncc1)Nc1cccc(F)c1	29*	i	-6%	-8%[46.1 µM]	17%[46.1 µM]	67
O=c1[nH]c(CSc2nc3ccccc3s2)nc2cc(Cl)ccc12	9	/	/	/	/	25
COc1ccc(NS(=O)(=O)c2ccc(Oc3cccc(C(=O)O)c3)cc2)cc1	-2	-8%	1%	9%[46.1 µM]	-4%	-13
O=C1CCC(C(=O)Nc2cccc(S(=O)(=O)Nc3ccccc3F)c2)=NN1	/	-5%	6%	?	-26%[46.1 µM]	/
COc1ccc2nc3sc(C(=O)N4CCN(C)CC4)cc3cc2c1	15*	?	-21%	?	13%	20
COc1cccc(NC(=O)Nc2cccc(C)n2)c1	53*	i	-12%	4%[46.1 µM]	?	92*
c1ccc(-c2cn(-c3ccccc3)c3ncnc(N4CCN(c5ccccc5)CC4)c23)cc1	/	-18%	-10%	/	4%[46.1 µM]	/
CCOC(=O)c1[nH]c(C)c(C(=O)NCc2ccco2)c1C	0	-6%	-1%	/	/	-12
Cc1ccsc1/C=N\NC(=O)c1cc(C(C)(C)C)[nH]n1	24*	-4%	-20%	12%	1%	104*
COc1ccccc1/C=C/C1(C(=O)NC2CCCC2)CC(=O)N1c1ccc(C)cc1 (centres undefined)	-4	/	/	?	-28%	-10
O=C(N/N=C/c1cccc(F)c1)c1cc(-c2ccco2)nc2ccccc12	71*	?	-30%	?	-2%	86*
CCOc1ccc(-n2nc3ccc(NC(=O)Cc4ccccc4)cc3n2)cc1	/	-29%	-16%	/	-7%[46.1 µM]	/
Clc1cccc2sc(N3CCN(c4ccccc4)CC3)nc12	17	?	-23%	-4%	?	19
COc1ccccc1CNS(=O)(=O)c1c(C(=O)N2CCC(C)CC2)c(C)n(C)c1C	/	i	-11%	/	-16%[46.1 µM]	/
O=C(OCC(=O)N1CCOCC1)c1ccccc1SCC(=O)N1CCCC1	-3	/	-15%	13%	17%	-9
CCN1C(=NCc2ccc(OC)cc2)NC(c2ccccc2)C(C(=O)OC)=C1C (centres undefined)	/	/	/	-22%[14.2 µM]	/	/
O=c1c2ccc(Cl)cc2nc(-c2cccc(C(F)(F)F)c2)n1O	8	?	?	?	2.5µM*	-3
O=C(NCC1CCCN(C(=O)c2cccnc2)C1)c1ccc(-c2ccccc2)cc1 (centres undefined)	7	i	-8%	0%[46.1 µM]	?	4
Cc1cc(=O)n(CC(=O)Nc2ccc([N+](=O)[O-])cc2)c(-n2nc(C)cc2C)n1	/	-16%	-6%	/	15%[46.1 µM]	/
Cc1cccc(NC2=CC(=O)OC(C)C2)c1 (centres undefined)	-3	/	-8%	22%	2%	-26
SMILES	Cycloheximide cs	Vaccinia mCherry	Vaccinia Venus	MARV entry inh	LASV entry inh	Shiga toxin inh
O=C(COc1ccc(Cl)cc1Cl)N/N=C/c1ccc[nH]1	44*	/	/	/	/	35*
Cc1nc(CS(=O)(=O)c2ccccc2)cc(Sc2ccc(Cl)cc2Cl)n1	17*	/	?	?	0%	68*
CCN(CC)C(=O)N1CCC2CCCCC2C1CN1C(=O)C2=C(CCCC2)C1=O (centres undefined)	/	/	/	-14%	/	/
Cc1ccc(/C=C(\C#N)c2nn(-c3ccccc3)c(N)c2C#N)cc1	12	10µM*	?	-6%	?	37
CC(C)[C@H](NC(=O)c1ccc([N+](=O)[O-])cc1Cl)C(=O)N1CCN(C/C=C/c2ccccc2)CC1	/	?	-4%	?	?	/
COc1nc(Nc2ccc([N+](=O)[O-])cc2)nc(NC2CCCCC2)n1	43*	-16%	?	?	?	78*
CCCCOc1ccc(-c2nnc(N)s2)cc1	21*	i	-6%	-6%	8%	22
COc1cc(O)oc1C=Nc1ccccc1	27*	-14%	-7%	17%	?	109*
Cc1cccc(OC(C)C(=O)Nc2nc(-c3cccnc3)cs2)c1 (centres undefined)	/	-8%	-19%	/	/	/
COc1ccc(NCc2ccsc2)cc1	41*	/	/	/	/	44*
CCOc1ccc(NC(=O)c2oc3ccccc3c2NC(=O)C(C)(C)C)cc1	/	-10%	-19%	?	-22%[46.1 µM]	/
CC(Cc1cccs1)NC(=O)c1cccs1 (centres undefined)	33*	i	-15%	?	-5%[46.1 µM]	74*
O=C(Nc1ccccc1C(=O)NCCc1ccccc1)c1cnccn1	19*	-9%	3%	?	1%[46.1 µM]	47
CCOc1ccc(CCNC(=O)Cn2c(-c3cccs3)cc3cc(F)ccc32)cc1OCC	/	?	?	?	11µM*	/
COc1c(C(=O)NNC(=O)c2ccccc2)csc1Br	35*	i	-25%	-23%	?	48*
Cc1ccc(C)c(-c2csc(N/N=C/c3ccco3)n2)c1	17	?	4%	5µM*	2µM*	95*
CC(C)C(=O)c1c(C(C)C)nn2ccccc12	/	i	-12%	14%	-13%	/
CC(=NNc1nc2ccccc2o1)c1cc2ccccc2cn1	/	?	0.71µM*	0.35µM*	0.79µM*	/
CC(C)OC(=O)NCCOC(=O)Nc1ccc(Cl)c(Cl)c1	6	/	/	?	?	11
CNC(=O)c1ccc2snnc2c1	-3	-13%	-10%	/	/	-7
Cc1c(/C=N\NC(=O)c2ccc(F)cc2)cnn1C	16	-18%	-8%	?	1%	27*
CCC(=O)Nc1ccc(-c2ccc(N3CCN(C)CC3)nn2)cc1	26*	/	/	/	/	35*
COc1ccccc1/C=C/c1nc(C#N)c(N(C)C)o1	33*	-10%[7.34 µM]	-4%[7.34 µM]	?	?	87*
CCCN(CCC)C(=O)Cn1c(SCc2cccc(F)c2)nc2cccnc21	/	-8%	-8%	/	-4%[46.1 µM]	/
Cc1cc(C(=O)N/N=C/c2cccn2C)no1	10	-14%	-11%	5%	19%	18*
CCc1ccccc1N(CC)C(=O)c1c(C)oc2ncnc(N3CCOCC3)c12	/	-3%	-12%	/	-1%[46.1 µM]	/
CCN1CCN(Cc2ccc(NC(=O)c3ccc(C)c(NC(=O)c4cc(-c5ccc(Br)cc5)n[nH]4)c3)cc2C(F)(F)F)CC1	-2	-26%	10µM*	/	/	-3
